The list is not random: actives were taken first. Their share in the collection is about 1.9%.
ZTA counter – ZTA (EBV) inhibition in EBNA-1 counter-screen | P03206 | ZTA-DNA binding, fluorescence polarization | inhibition, % at 11 µM | hit rate 0.15% among 320,000 | AID 2234; in the data active means inhibition above about 33%
p47phox inh – blocks human p47phox regulatory protein of NADPH oxidases. p47phox/p22phox peptide binding, fluorescence polarization, 2 h. inhibition, % at 24.7 µM. hit rate 0.53% among 220,000;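 active means inhibition above about 30%, limit read from the data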;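 further: 0% = p47phox with labelled peptide and 100% = labelled peptide alone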
Rev-erbA mod – modulators of human Rev-erb alpha DNA binding | P20393 | Rev-erbα–FITC-DNA binding, fluorescence polarization, 90 min | activity, % at 10 µM | hit rate 0.79% among 370,000 | AID 1259318;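 active means activity above about 14%, limit read from the data; passing the limit was not always enough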;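 further: 0% = DMSO wells with 35 nM protein and 100% = DMSO wells with 750 nM protein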
Target sequence (P20393 whole entry, looked up): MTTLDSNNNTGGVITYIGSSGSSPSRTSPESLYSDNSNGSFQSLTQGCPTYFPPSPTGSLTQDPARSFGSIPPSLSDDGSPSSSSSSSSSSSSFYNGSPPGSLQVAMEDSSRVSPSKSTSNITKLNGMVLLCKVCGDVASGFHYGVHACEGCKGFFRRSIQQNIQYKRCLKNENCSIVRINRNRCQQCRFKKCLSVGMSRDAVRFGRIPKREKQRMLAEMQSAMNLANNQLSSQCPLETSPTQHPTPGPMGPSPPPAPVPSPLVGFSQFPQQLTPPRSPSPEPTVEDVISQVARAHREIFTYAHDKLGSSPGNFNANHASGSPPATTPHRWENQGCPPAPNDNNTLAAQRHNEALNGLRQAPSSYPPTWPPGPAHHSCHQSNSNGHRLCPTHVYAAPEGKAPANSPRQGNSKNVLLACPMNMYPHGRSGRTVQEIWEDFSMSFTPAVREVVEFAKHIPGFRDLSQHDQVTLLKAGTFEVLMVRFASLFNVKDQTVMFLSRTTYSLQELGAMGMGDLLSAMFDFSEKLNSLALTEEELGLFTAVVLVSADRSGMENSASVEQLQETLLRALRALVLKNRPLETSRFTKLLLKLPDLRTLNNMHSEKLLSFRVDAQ
EBNA-1 inhibitor – blocks EBNA-1 binding to DNA; EBNA-1 DNA binding, fluorescence polarization; inhibition, % at 14.8 µM; hit rate 0.34% among 300,000; AID 1950; in the data active means inhibition above about 28%
aDG glyco up – alpha-DG glycosylation activation. hit rate 0.22% among 360,000. Pro5-aDG cells, alpha-DG glycosylation AlphaScreen (IIH6); 0% Pro5, 100% B10-LARGE cell signal. activation, % at 10 µM. AID 624168;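 active means activation of at least 8% versus controls, or a plate z-score of at least 8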;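 further: Pro5 are CHO cells carrying HIG-tagged alpha-DG that lacks glycosylation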
PG9 Ab binder – PG9 antibody binding by small molecule; inhibition, % at 6.7 µM; hit rate 0.43% among 360,000; AID 624416; TR-FRET gp120-PG9 antibody binding; in the data active means inhibition above about 8.5%
aDG conf – alpha-DG glycosylation activation, confirmation | shares compounds with aDG glyco up | Pro5-aDG cells, IIH6 AlphaLISA; scaled to LARGE-overexpressing B10 cells as 100% | activation, % at 10 µM (by protocol) | hit rate 17% among 600;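 active means activation of at least 7% in one or more replicates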;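 further: cells exposed to compound for two days before detection; 0% = DMSO-treated Pro5 cells and 100% = DMSO-treated B10-LARGE cells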
* hit, by the source's call; . = no result given; ! = not confirmed by another sample.

SMILES	ZTA counter	p47phox inh	Rev-erbA mod	EBNA-1 inhibitor	aDG glyco up	PG9 Ab binder	aDG conf
CCCC[C@@H](CC)COC(=O)/C=C/c1ccc(OC)cc1	.	.	4	.	.	.	.
O=C(CCN1C(=O)COc2ccccc21)NCCCN1CCCC1	-9	.	-1	-19	6.4*	-3	2
CCCCCCCCCCCCCCCCCCCCCCCCCCCCO	.	.	-5	.	.	.	.
CCc1ccc(OCCCCN(C)Cc2ccccc2)cc1	-9	.	-1	-5	1.8*	0	1
Cc1cc(Br)ccc1OCCCCNC(C)(C)C	9	-19	2	7	4.3*	-2	7.2*
CC(=O)c1ccc(N2CCN(C(=O)Nc3ccc(C(C)C)cc3)CC2)cc1	-1	-12	-5	6	7.4*	-1	6.8*
CN1CC[n+]2cnc3ccccc3c21	-8	-7	-5	-3	6.2*	-1	-1
O=C(O)c1cc(O)c2c(c1)[C@@H]([C@H]1c3cc(C(=O)O)cc(O)c3C(=O)c3c(O[C@H]4O[C@H](CO)[C@@H](O)[C@H](O)[C@H]4O)cccc31)c1cccc(O[C@H]3O[C@H](CO)[C@@H](O)[C@H](O)[C@H]3O)c1C2=O	.	.	-36	.	.	.	.
COC(=O)c1c(NC(=O)c2ccccc2N(C)S(=O)(=O)c2ccccc2)sc2c1CCCC2	.	-6	4	.	0	1	.
CC(C)C[C@@H]1COc2cc(N3CCCC3)ccc2S(=O)(=O)N1C	.	.	-4	.	.	.	.
COc1ccc(CC(=O)Nc2c(C(N)=O)oc3ccccc23)cc1OC	-13	.	2	-18	0	-2	.
Cc1cccc(-n2cc(-c3ccccc3)c3c(NN4CCOCC4)ncnc32)c1	0	-5	2	-7	0	-2	.
N=c1n(CCN2CCOCC2)c2ccccc2n1CC(=O)c1ccc(Cl)c(Cl)c1	14	-7	5	-3	7.7*	-1	6.6*
CCC(=O)Nc1nnc(-c2cccs2)s1	3	0	-4	-1	0	-1	.
NC(=O)c1c(NC(=O)CSc2nc3c(c(C(F)(F)F)n2)CCc2ccccc2-3)sc2c1CCCC2	-4	0	13	9	0	.	.
COc1ccc2nc(NC(=O)CSc3ccccc3)sc2c1	-4	-29	-3	4	0	-2	.
CCn1cc(C(=O)NCC(OC)OC)c(=O)c2cc(S(=O)(=O)N3CCOCC3)ccc21	2	.	-3	-14	7.6*	0	0
O=C(CSc1cccs1)Nc1ccc(Cl)cc1	-5	1	7	0	3.1*	1	-1
CCc1ccc(-c2cc3c(=O)n(CC(=O)N4CCCCCC4)nc(C)n3n2)cc1	-19	.	8	-1	0	-1	.
O=C(Nc1c(-c2ccc(C(F)(F)F)cc2)nc2ncccn12)C1CC1	.	.	-3	.	.	.	.
O=C1C2CCC(C2)C1CN1CCOCC1 (stereo not given)	.	.	2	.	13*	1	-1
C/C(C=NNC(=O)CSc1nnc(-c2ccc(Cl)cc2)n1-c1ccccc1)=C\c1ccccc1	.	.	-1	.	.	.	.
COC(=O)[C@]12C[C@H](CC(=O)NCC3CCCCC3)C(=O)N(Cc3cccc4ccccc34)C1=C[C@H](COCc1ccccc1)O[C@@H]2C	.	.	1	.	.	.	.
Cc1cccc(C)c1NC(=O)CSc1nc2[nH]c(=O)cc(O)c2s1	-8	.	-2	.	18*	-1	0
COc1ccc(CNC(=O)c2cccc3c(-c4cccnc4)coc23)cc1OC	.	.	1	.	8.1*	-1	1
SMILES	ZTA counter	p47phox inh	Rev-erbA mod	EBNA-1 inhibitor	aDG glyco up	PG9 Ab binder	aDG conf
c1cncc(-c2nnc(-c3cccnc3)nn2)c1	0	6	2	15	13*	-4	7.6*
CC1(C)CC2(C)OCCN2C(=S)N1 (stereo not given)	-24	-9	-1	-8	3.3*!	-3	0
Cc1cccc(/C=C2/Sc3ccc(C(=O)NCCN4CCCC4)cc3NC2=O)c1	31	.	0	-4	8.2*	-2	7.8*
CCNC(=S)NNC(=O)CSc1nc2ccccc2c(=O)n1-c1ccc(Cl)cc1	.	.	-2	.	.	.	.
CCc1ccccc1NC(=O)COC(=O)c1c(C)nsc1NC	-9	.	-4	.	4.0*	0	0
Cc1cc(O)c(NC(=O)c2cccc([N+](=O)[O-])c2)cc1C	0	-13	-5	8	0	1	.
COc1ccc(OCC(=O)Nc2ccc3oc(-c4ccncc4)nc3c2)cc1	-9	-13	-5	-1	0	-2	.
C=CCN1C(=O)[C@@H](CC(=O)NCCCCc2ccccc2)[C@]2(C(=O)OC)CCCCC=C12	.	.	3	.	.	.	.
NC1=NC(c2ccc(F)cc2)n2c(nc3ccccc32)N1 (stereo not given)	-2	-9	2	-10	0	-1	.
CCOc1cc2[nH]c(=S)n(C3CCN(Cc4ccccc4)CC3)c(=O)c2cc1OCC	4	-14	10	3	1	1	.
O=C(CSc1ccc(Cl)cc1)N/N=C/c1ccc([N+](=O)[O-])o1	-21	.	8	-11	3.2*	0	-1
CN(CC(=O)Nc1cccc(F)c1)C(=O)c1cccc(S(=O)(=O)N2CCN(c3ccccc3)CC2)c1	-2	.	-3	-2	8.0*	-2	-1
CCCN1C(=O)/C(=C/c2c(NCCCOCC)nc3c(C)cccn3c2=O)SC1=S	.	-54	-3	.	0	0	.
CCN(CC)CCCN(C(=O)c1ccccc1F)c1nc(-c2ccc(OC)cc2)cs1	-1	.	4	0	4.0*	-1	2
CN1CC2(Cc3c1ccc1ccccc31)C(=O)OC(C)(C)OC2=O	12	-4	4	2	6.4*	-10	-1
CO[C@H]1O[C@H](CNC(=O)N(CCCl)N=O)[C@@H](O)[C@H](O)[C@H]1O	.	.	-6	.	.	.	.
CCOCCCn1c(SCC(=O)Nc2ccccc2)nc2ccccc2c1=O	-4	.	1	7	0	0	.
COC(=O)c1cc(C(C)c2ccccc2O)n2ccccc12 (stereo not given)	.	.	7	.	.	.	.
COc1ccc(CN2C(=O)C(CC(=O)NC3CCCC3)CC(C(=O)N(C(C)C)C(C)C)=C2C)cc1 (stereo not given)	.	.	3	.	5.0*	0	1
CCOC(=O)c1csc(NC(=O)c2ccc(S(=O)(=O)N(CC)CC)cc2)n1	-6	-9	-1	10	0	0	.
CC12CCC(C(NC(=S)NN)C1=O)C2(C)C (stereo not given)	.	.	-1	.	27*	-3	0
CCc1ccc(S(=O)(=O)NCc2ccc(C(=O)NCCN(Cc3ccccc3)C(C)C)cc2)cc1	.	.	5	.	4.5*	-1	2
COc1ccc(C2C(C(=O)Nc3ccc(C)c(C)c3)CCC(=O)N2c2ccc(OC)cc2)cc1 (stereo not given)	.	.	4	.	.	.	.

From PubChem BioAssay
